Laboratory results as given in PubChem BioAssay (Tox21).
Records with an inconclusive call do not appear. The source made the active and inactive calls. Calls follow the shape of the dose curve; as a rule, active = well fitted curve in the direction sought with a large enough effect in the repeat runs; inconclusive = weak or mixed curves; inactive = no such curve, though single readings can be large; an effect the other way counts as inactive or inconclusive.

How the values were obtained:
[1] = qHTS RealTime-Glo MT Cell Viability Assay in HEK293 cells - 40 hour (AID 1224874); conditions: RealTime-Glo luminescence; max response: hits give low values; also: nearly all actives have a fitted effect of over 50% in size
In short: (§1)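 600 HEK293 cells per well, dispensed already mixed with RealTime-Glo MT reagents. Compound dosing came 5 h later. The same wells were read for luminescence at 0, 8, 16, 24, 32 and 40 h of exposure at 37 C.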

[2] = A CellTox Green Cytotoxicity Assay to monitor cytotoxicity in HEK293 cells - 24 hour (AID 1224875); also: series mostly up to about 77 µM; nearly all actives have a fitted effect of over 45% in size
In short: (§2)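 Dead-cell fluorescence measured kinetically: asymmetric cyanine dye, HEK293, 600 cells/well, 5 h settle, 23 nL cpd/DMSO, 37 C, reads 0–40 h every 8 h.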

[3] = A CellTox Green Cytotoxicity Assay to monitor cytotoxicity in HepG2 cells - 16 hour (AID 1224876); also: nearly all actives have a fitted effect of over 45% in size
In short: (§3)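 First, HepG2 cells (600/well) mixed with reagent were plated; second, after 5 h at 37 C they received compounds via pintool; third, fluorescence was measured at 0 h through 40 h at 8 h intervals.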

[4] = qHTS RealTime-Glo MT Cell Viability Assay in HepG2 cells - 32 hour (AID 1224877); also: nearly all actives have a fitted effect of over 55% in size
In short: (§4)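 Luminescence read-out: viable HepG2 cells reduce a prosubstrate to a NanoLuc substrate, giving a signal proportional to live cell number. Reads taken at 0, 8, 16, 24, 32 and 40 h of compound exposure at 37 C.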

[5] = A CellTox Green Cytotoxicity Assay to monitor cytotoxicity in HepG2 cells - 24 hour (AID 1224878); also: nearly all actives have a fitted effect of over 45% in size
In short: as §3

[6] = A CellTox Green Cytotoxicity Assay to monitor cytotoxicity in HepG2 cells - 40 hour (AID 1224879); also: nearly all actives have a fitted effect of over 40% in size
In short: as §3

[7] = qHTS RealTime-Glo MT Cell Viability Assay in HEK293 cells - 0 hour (AID 1224880); also: top concentration of the series differs between compounds; nearly all actives have a fitted effect of over 45% in size
In short: as §1

[8] = A CellTox Green Cytotoxicity Assay to monitor cytotoxicity in HEK293 cells - 32 hour (AID 1224881); also: nearly all actives have a fitted effect of over 40% in size
In short: as §2

[9] = A CellTox Green Cytotoxicity Assay to monitor cytotoxicity in HepG2 cells - 0 hour (AID 1224882); also: nearly all actives have a fitted effect of over 35% in size
In short: as §3

[10] = A CellTox Green Cytotoxicity Assay to monitor cytotoxicity in HepG2 cells - 32 hour (AID 1224883); also: nearly all actives have a fitted effect of over 50% in size
In short: as §3

[11] = A CellTox Green Cytotoxicity Assay to monitor cytotoxicity in HEK293 cells - 8 hour (AID 1224884); also: nearly all actives have a fitted effect of over 35% in size
In short: as §2

[12] = qHTS RealTime-Glo MT Cell Viability Assay in HepG2 cells - 16 hour (AID 1224885); also: nearly all actives have a fitted effect of over 50% in size
In short: as §4

[13] = qHTS RealTime-Glo MT Cell Viability Assay in HEK293 cells - 24 hour (AID 1224886); also: top concentration of the series differs between compounds; nearly all actives have a fitted effect of over 50% in size
In short: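 Nonlytic real-time viability readout: viable cells convert prosubstrate to NanoLuc substrate, giving luminescence proportional to live cell number. HEK293, 600 cells/well, compound added after 5 h, continuous culture at 37 C.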

[14] = qHTS RealTime-Glo MT Cell Viability Assay in HEK293 cells - 8 hour (AID 1224887)
In short: as §1

[15] = A CellTox Green Cytotoxicity Assay to monitor cytotoxicity in HEK293 cells - 16 hour (AID 1224888); also: nearly all actives have a fitted effect of over 35% in size
In short: as §2

[16] = qHTS RealTime-Glo MT Cell Viability Assay in HepG2 cells - 0 hour (AID 1224889); also: nearly all actives have a fitted effect of over 50% in size
In short: as §4

[17] = A CellTox Green Cytotoxicity Assay to monitor cytotoxicity in HepG2 cells - 8 hour (AID 1224890); also: nearly all actives have a fitted effect of over 45% in size
In short: as §3

[18] = qHTS assay to identify small molecule antagonists of the estrogen receptor alpha (ER-alpha) signaling pathway using the BG1 cell line in the presence of 0.1 nM 17-beta-estradiol - cell viability counter screen (AID 1259241); also: nearly all actives have a fitted effect of over 40% in size
In short: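 Cytotoxicity counter-screen: live-cell protease activity measured by fluorescence (30 min reagent step) in the same wells. Cells were VM7Luc4E2 with endogenous ER-alpha and ERE-driven luciferase, treated 22 hr at 37C alongside 0.1 nM 17beta-estradiol final.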

[19] = qHTS assay to identify small molecule antagonists of the androgen receptor (AR) signaling pathway using the MDA cell line in the presence of 0.5 nM R1881 - cell viability counter screen (AID 1259242); also: nearly all actives have a fitted effect of over 45% in size
In short: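 qHTS format. MDA-kb2 (MMTV-luc, AR/GR responsive) + cpd + 0.5 nM R1881 final, 16 hr 37C/0% CO2 → CellTiter-Fluor 30 min → fluorescence intensity.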
% is scaled to controls: 0 for no effect and ±100 for the full control effect.

Cl/C(=C\n1cncn1)c1ccc(Cl)cc1Cl
inactive: max response [1] -23.8% | Potency [2] | Potency [3] | Potency [4] | Potency [5] | Potency [6] | Potency [7] | Potency [8] | Potency [9] | Potency [10] | Potency [11] | Potency [12] | Potency [13] | Potency [14] | Potency [15] | Potency [16] | Potency [17] | Potency [18] | Potency [19]

FC(F)(F)C(F)(F)C(F)(F)C(F)(F)C(F)(F)C(F)(F)CCI
inactive: max response [1] -0.265% | Potency [2] | Potency [3] | Potency [4] | Potency [5] | Potency [6] | Potency [7] | Potency [8] | Potency [9] | Potency [10] | Potency [11] | Potency [12] | Potency [13] | Potency [14] | Potency [15] | Potency [16] | Potency [17] | Potency [18] | Potency [19]

CC(C)CC=O
inactive: max response [1] 6.71% | Potency [2] | Potency [3] | Potency [4] | Potency [5] | Potency [6] | Potency [7] | Potency [8] | Potency [9] | Potency [10] | Potency [11] | Potency [12] | Potency [13] | Potency [14] | Potency [15] | Potency [16] | Potency [17] | Potency [18] | Potency [19]

CCCCCCCCCCCCCCCCCBr
inactive: max response [1] 3.16% | activity change [2] -8.25% [at 15.8 µM, hits give high values] | cytotoxicity increase [3] -9.75% [at 15.8 µM] | activity change, negative = cytotoxic [4] 4.28% [at 15.8 µM] | cytotoxicity [5] -11% [at 15.8 µM] | cytotoxicity increase [6] -11.7% [at 15.8 µM] | activity change, negative = cytotoxicity [7] -0.712% [at 15.8 µM] | cytotoxicity increase [8] -9.33% [at 15.8 µM] | cytotoxicity [9] -6.85% [at 15.8 µM] | cytotoxicity increase [10] -10.1% [at 15.8 µM] | cytotoxicity increase [11] -3.41% [at 15.8 µM] | activity change, negative = cytotoxic [12] -3.91% [at 15.8 µM] | activity change, negative = cytotoxicity [13] -0.166% [at 15.8 µM] | activity change, negative = cytotoxicity [14] 2.84% [at 15.8 µM] | activity change [15] -5.91% [at 15.8 µM, hits give high values] | activity change, negative = cytotoxicity [16] -6.2% [at 15.8 µM] | cytotoxicity increase [17] -11.1% [at 15.8 µM] | activity change, negative = cytotoxicity [18] 5.52% [at 19 µM] | viability change, negative = cytotoxic [19] -0.565% [at 19 µM]

CCOc1ccc(NC(=O)CC(C)=O)cc1
inactive: max response [1] -6.1% | Potency [2] | Potency [3] | Potency [4] | Potency [5] | Potency [6] | Potency [7] | Potency [8] | Potency [9] | Potency [10] | Potency [11] | Potency [12] | Potency [13] | Potency [14] | Potency [15] | Potency [16] | Potency [17] | Potency [18] | Potency [19]

OCC1CC2CC1C1CCC(CO)C21 (stereo unspecified)
inactive: max response [1] -17.3% | Potency [2] | Potency [3] | Potency [4] | Potency [5] | Potency [6] | Potency [7] | Potency [8] | Potency [9] | Potency [10] | Potency [11] | Potency [12] | Potency [13] | Potency [14] | Potency [15] | Potency [16] | Potency [17] | Potency [18] | Potency [19]

CCN(CC)CCc1nc(-c2ccccc2)no1
inactive: max response [1] 0.0849% | Potency [2] | Potency [3] | Potency [4] | Potency [5] | Potency [6] | Potency [7] | Potency [8] | Potency [9] | Potency [10] | Potency [11] | Potency [12] | Potency [13] | Potency [14] | Potency [15] | Potency [16] | Potency [17] | Potency [18] | Potency [19]

CN(C)C/C=C(/c1ccc(Br)cc1)c1cccnc1
inactive: max response [1] 2.35% | Potency [2] | Potency [3] | Potency [4] | Potency [5] | Potency [6] | Potency [7] | Potency [8] | Potency [9] | Potency [10] | Potency [11] | Potency [12] | Potency [13] | Potency [14] | Potency [15] | Potency [16] | Potency [17] | Potency [18] | Potency [19]

O=C(O)C1CCC(C(=O)O)CC1 (stereo unspecified)
inactive: max response [1] -2.66% | Potency [2] | Potency [3] | Potency [4] | Potency [5] | Potency [6] | Potency [7] | Potency [8] | Potency [9] | Potency [10] | Potency [11] | Potency [12] | Potency [13] | Potency [14] | Potency [15] | Potency [16] | Potency [17] | Potency [18] | Potency [19]

CCCCCCCCCCCCCCC1CO1 (stereo unspecified)
inactive: max response [1] 0.82% | Potency [2] | Potency [3] | Potency [4] | Potency [5] | Potency [6] | Potency [7] | Potency [8] | Potency [9] | Potency [10] | Potency [11] | Potency [12] | Potency [13] | Potency [14] | Potency [15] | Potency [16] | Potency [17] | Potency [18] | Potency [19]

N#CCc1cccc(C(F)(F)F)c1
inactive: max response [1] 10.3% | Potency [2] | Potency [3] | Potency [4] | Potency [5] | Potency [6] | Potency [7] | Potency [8] | Potency [9] | Potency [10] | Potency [11] | Potency [12] | Potency [13] | Potency [14] | Potency [15] | Potency [16] | Potency [17] | Potency [18] | Potency [19]

CCCCOC(=O)c1ccccc1C(=O)OCC(CC)CCCC (stereo unspecified)
inactive: max response [1] -10% | Potency [2] | Potency [3] | Potency [4] | Potency [5] | Potency [6] | Potency [7] | Potency [8] | Potency [9] | Potency [10] | Potency [11] | Potency [12] | Potency [13] | Potency [14] | Potency [15] | Potency [16] | Potency [17] | Potency [18] | Potency [19]

O=CNc1ccccc1
inactive: max response [1] -8.05% | Potency [2] | Potency [3] | Potency [4] | Potency [5] | Potency [6] | Potency [7] | Potency [8] | Potency [9] | Potency [10] | Potency [11] | Potency [12] | Potency [13] | Potency [14] | Potency [15] | Potency [16] | Potency [17] | Potency [18] | Potency [19]

CCCCCCCCCCCCCCCBr
inactive: max response [1] -1.7% | Potency [2] | Potency [3] | Potency [4] | Potency [5] | Potency [6] | Potency [7] | Potency [8] | Potency [9] | Potency [10] | Potency [11] | Potency [12] | Potency [13] | Potency [14] | Potency [15] | Potency [16] | Potency [17] | Potency [18] | Potency [19]
